For some of these results: Results with a measured potency or affinity are listed apart. The list shows a part of the results. Activity calls are given as the source filed them.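 The calls were made as follows, unless noted: active = membrane potential signal rise above negative control mean plus 3 SD in both duplicates, also active in the earlier TRPC4 screen; inactive = the rest.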

As a reminder, the inhibition is the relative decrease from the control value, in per cent.

A short description of test [1]: nonspecific voltage dye response without TRPC6 – cell-based, parental HEK293, counter-screen for TRPC6 modulator project, confirmation (AID 488924;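 active = membrane potential signal moves up or down beyond 5 SD from buffer-only wells, on both duplicate plates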). Conditions: parental HEK293, membrane potential dye fluorescence; at 10 µM. For orientation: Counterscreens check selectivity or assay interference.
Test [2] is described as follows: membrane potential response modulators in host HEK293 cells – cell-based, second counter-screen, parental HEK293, membrane potential dye, counter-screen for TRPC6 modulator project, confirmation (AID 488926;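 active = membrane potential signal drops by more than 5 SD from the mean control signal, in both duplicate plates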;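 as to inhibition: plate controls were acetylcholine ECmax control wells for no effect and buffer only wells for full effect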). The note with it: parental HEK293, membrane potential dye fluorescence, at 10 µM, after compound, maximal acetylcholine stimulation; hits give high values.
For test [3], the system named is Transient receptor potential cation channel subfamily C member 4 (mouse). The experiment in a line: off-target membrane potential effects via mouse TRPC4 – cell-based, HEK293 TRPC4/mu-opioid, membrane potential dye, selectivity assay for TRPC6 modulator project, confirmation (AID 488927;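 active = membrane potential signal moved up or down beyond 5 SD of buffer control wells, in both duplicate plates, actives on both sides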;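 also: plate controls were assay buffer wells for no effect and DAMGO maximal-effect wells for full effect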). Conditions: membrane potential fluorescence, at 10 µM.
The subject of test [4] is TRPC4 (transient receptor potential cation channel C4), mouse. The experiment in a line: DAMGO-evoked mouse TRPC4 response blockade – cell-based, second screen, HEK293 TRPC4/mu-opioid, membrane potential dye, selectivity assay for TRPC6 modulator project, confirmation (AID 488928;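 active = drop in membrane potential signal beyond 5 SD of the control wells in both duplicate plates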;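 also: TRPC4 counter screen for TRPC6 hits run under conditions tuned for TRPC6 not TRPC4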). Conditions: membrane potential dye fluorescence, at 10 µM, stimulated with maximal-effect DAMGO; hits give high values.

In test [5] the target is Short transient receptor potential channel 6 (Mus musculus) (UniProt Q61143). Description: blockers of TRPC6 cation channel activity – HEK293 cells, membrane potential dye, duplicate, confirmation (AID 488960;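 active = fluorescence ratio falls more than 5 SD below the full-stimulation control mean, in both duplicate runs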;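 also: integrated fluorescence ratio of peak minus minimum over baseline after agonist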). Conditions: ACh-evoked depolarization, at 10 µM; hits give high values.
Test [6] shares this target. Description: mouse TRPC6 channel activators, confirmation, HEK293 cells, membrane potential dye, duplicate (AID 488961;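 active = ratio signal rise beyond 5 SD above unstimulated control wells' mean, seen in both duplicate runs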). Conditions: HEK293-TRPC6 membrane potential dye fluorescence, FDSS; at 10 µM.
The test system of test [7] is TRPC4 beta (transient receptor potential cation channel C4), mouse. Description: TRPC4 cation channel opening, retest – cell-based, Fluo4 calcium, HEK293 TRPC4beta/mu-opioid, duplicates, 10 µM, confirmation (AID 2426;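 active = fluorescence ratio normalized to control raised more than 50% in primary screen plus both repeat runs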;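 as to activation: percent rise of integrated ratio over buffer wells lacking compound which define 0%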). The note with it: Fluo4 calcium fluorescence, at 10 µM; hits give high values.
Test [8] deals with transient receptor potential cation channel C4 beta (TRPC4), mouse. Description: TRPC4 cation channel opening, second retest – cell-based, second round, Fluo4, HEK293 TRPC4beta/mu-opioid, 1 µM, confirmation (AID 2461;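 active = primary screen active and over 50% activation in each of two duplicate runs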;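 as to activation: 0% = wells without test compound as baseline of integrated fluorescence ratio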). The note with it: Fluo4 calcium fluorescence, at 1 µM; hits give high values.
Test [9] relates to TRPC4 (transient receptor potential cation channel C4 beta), mouse. Description: potentiation of DAMGO EC20 TRPC4 response – cell-based, second round, Fluo-4, HEK293 TRPC4beta/mu-opioid, 1 µM, confirmation (AID 2554;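 active = primary screen hit whose fluorescence ratio, in both repeats, exceeds the weak agonist control mean by 3 SD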). Conditions: DAMGO EC20, Fluo-4 calcium flux, at 1 µM; hits give high values.
The test system of test [10] is TRPC4 beta (transient receptor potential cation channel C4), mouse. Description: potentiation of DAMGO EC20 TRPC4 response – cell-based, Fluo-4, HEK293 TRPC4beta/mu-opioid, confirmation (AID 2555;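 active = primary screen hit whose calcium fluorescence ratio, in both repeats, exceeds the weak agonist control mean by 3 SD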). The note with it: DAMGO EC20, Fluo-4 calcium flux, at 10 µM; hits give high values.
Test [11] has as its target Short transient receptor potential channel 4 (Mus musculus) (UniProt Q9QUQ5). Description: blockers of DAMGO-evoked TRPC4 calcium flux – cell-based, Fluo4, HEK293 TRPC4beta/mu-opioid, confirmation (AID 2636;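 active = calcium signal cut by more than 3 SD below the full-agonist control yet still positive, in both repeats and the earlier primary screen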). Conditions: at 10 µM; hits give high values.
Test [12] shares this target. Description: blockers of DAMGO-evoked TRPC4 calcium flux – cell-based, second round, Fluo4, HEK293 TRPC4beta/mu-opioid, 1 µM, confirmation (AID 2637;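 active = calcium signal ratio cut to more than 3 SD under the fully stimulated control mean yet still positive, in both repeats and the primary screen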). The note with it: at 1 µM; hits give high values.
The target is the same in test [13]. The experiment in a line: potentiation of DAMGO-evoked TRPC4 calcium signal – cell-based, HEK293 TRPC4/mu-opioid, Fluo-4 calcium, EC20 DAMGO, dose response (AID 434941;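 active = earlier screen potentiator hit that boosts the TRPC4 ion channel at some dose, with a dose response; inactive = no potentiation, no dose response, or not a prior hit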;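 also: calcium entry triggered by an EC20 dose of DAMGO at the co-expressed mu-opioid receptor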).
Test [14] has the same target. The experiment in a line: block of DAMGO-driven TRPC4 calcium entry – cell-based, HEK293 TRPC4/mu-opioid, Fluo-4 calcium, dose response (AID 434942;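 active = primary screen inhibitor hit that blocks the TRPC4 channel at some tested dose, yielding a dose curve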).
Test [15] addresses Short transient receptor potential channel 6 (Mus musculus) (UniProt Q61143). The experiment in a line: TRPC6 blockade by TRPC4 inhibitor hits – cell-based, HEK293, membrane potential dye, duplicate, selectivity assay for TRPC4 inhibitor project, confirmation (AID 434948;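 active = active in primary screen and both duplicates, each dropping signal beyond three positive-control SD with fluorescence still positive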). The note with it: HEK293 TRPC6, membrane potential dye fluorescence, at 10 µM; inhibition: hits give high values, stimulated with maximal-effect acetylcholine unless noted; outcome: stimulated with maximal-effect acetylcholine unless noted.

Test [16] has the same target. The experiment in a line: TRPC6 opening by TRPC4 activator hits – cell-based, HEK293, membrane potential dye, duplicate, selectivity assay for TRPC4 activator project, confirmation (AID 434950).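 As to activation: 0% = buffer only wells and 100% = acetylcholine maximal-effect wells.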 Conditions: HEK293 TRPC6, membrane potential fluorescence, at 10 µM; activation: hits give high values; outcome: activation.
The target is the same in test [17]. The experiment in a line: positive modulators of mouse TRPC6 channel – HEK293 cells, membrane potential dye, duplicate, selectivity assay for TRPC4 potentiator project, confirmation (AID 434952;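 active = compound raising the membrane signal above positive-control mean plus 3 SD in both repeats, and a primary screen hit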). The note with it: HEK293 TRPC6, membrane potential dye fluorescence, at 10 µM; maximal acetylcholine added after compound unless noted.
The target in test [18] is Short transient receptor potential channel 4 (Mus musculus) (UniProt Q9QUQ5). The experiment in a line: calcium flux activators in TRPC4/5HT1a cells, counter-screen for TRPC4 activator project, cell-based, second counter screen, HEK293 TRPC4/5HT1a, Fluo-4 (AID 434977;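 active = calcium signal rise above buffer-control mean plus 5 SD in both duplicates, and also a hit in the primary screen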;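 as to activation: plate controls were assay buffer for no effect and maximal serotonin response for full effect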). Conditions: Fluo-4 calcium flux, at 10 µM; hits give high values.
Test [19] is described as follows: serotonin-gated TRPC4 signal block – cell-based, second counter screen, HEK293 TRPC4/5HT1a, Fluo-4, counter-screen for TRPC4 inhibitor project, confirmation (AID 434978;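 active = primary screen active whose calcium signal fell more than 3 SD beyond the full-serotonin control mean in both duplicate plates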;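 also: serotonin given first at submaximal then at maximal dose after compound preincubation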). The note with it: Fluo-4 calcium flux, at 10 µM; inhibition: hits give high values, serotonin added to trigger calcium flux unless noted; outcome: serotonin added to trigger calcium flux unless noted.

In test [20] the test system is TRPC4 (mouse), co-expressed with 5HT1a in HEK293. Description: enhancement of serotonin-evoked TRPC4 response – cell-based, second counter screen, HEK293 TRPC4/5HT1a, Fluo-4, counter-screen for TRPC4 potentiator project, confirmation (AID 434979;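 active = signal rise over 3 SD above mean of control wells given weak agonist, in both repeats and first screen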). Conditions: Fluo-4 calcium flux, at 10 µM; outcome: serotonin added at its EC20 dose unless noted; potentiation: hits give high values, serotonin added at its EC20 dose unless noted.

Test [21] is described as follows: nonspecific calcium rise without TRPC4 – cell-based, HEK293 mu-opioid receptor line, counter-screen for TRPC4 activator project, confirmation (AID 449723;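 active = hit in primary screen, with calcium signal over 5 SD above buffer well mean in both duplicates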;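 also: counter screen cells carry the mu-opioid receptor alone and lack TRPC4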). Conditions: HEK293 mu-opioid cells, Fluo-4 calcium fluorescence, at 10 µM; hits give high values.
Test [22] can be described thus: nonspecific potentiation of DAMGO calcium response – cell-based, HEK293 mu-opioid receptor line, counter-screen for TRPC4 allosteric potentiator project, confirmation (AID 449724;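 active = calcium signal rise more than 3 SD above the low-dose agonist control mean, in both duplicate plates and the primary screen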;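 also: HEK293 cells carrying mu-opioid receptor only with no TRPC4 channel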). Conditions: HEK293 mu-opioid receptor cells, Fluo-4 calcium flux, at 10 µM; compound added before EC20 DAMGO stimulus unless noted.
A short description of test [23]: nonspecific flux increase, KCNQ1-free cells – parental CHO cells, counter-screen for KCNQ1 potentiator project (AID 493006;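 active = duplicate-averaged activation above buffer control mean plus 5 SD of those controls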). Conditions: parental CHO-K1 cells, FluxOR thallium flux, at 10 µM; hits give high values.
The target of test [24] is Potassium voltage-gated channel subfamily KQT member 1 (Homo sapiens) (UniProt P51787). Description: enhancement of KCNQ1 channel thallium flux – FluxOR thallium flux, CHO cells, duplicates, confirmation (AID 493007;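 active = potentiation averaged over duplicate wells exceeding buffer-only control mean by more than 3 SD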;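 also: cells depolarized by a potassium plus thallium sulfate stimulus after compound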). The note with it: KCNQ1 cell line, FluxOR thallium flux fluorescence, at 10 µM; hits give high values, % of reference activator effect, buffer zero.
In test [25] the target is Potassium voltage-gated channel subfamily KQT member 2 (Rattus norvegicus) (UniProt O88943). The experiment in a line: KCNQ2 thallium flux enhancement – KCNQ2-CHO-K1 cells, selectivity assay for KCNQ1 potentiator project (AID 493009;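 active = mean duplicate potentiation above the buffer control mean plus 5 SD of buffer wells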;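 also: assay conditions were tuned for KCNQ1 rather than KCNQ2 modulators; signal is max minus min fluorescence divided by baseline after thallium stimulus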). Conditions: FluxOR thallium flux fluorescence, at 10 µM; hits give high values, scaled: buffer 0, activator control 100.
For test [26], the target named is Potassium voltage-gated channel subfamily KQT member 1 (Homo sapiens) (UniProt P51787). Description: KCNQ1 activators by electrophysiology – IonWorks patch clamp, KCNQ1-CHO cells, orthogonal assay for KCNQ1 potentiator project, confirmation (AID 493184;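 active = current rise at least 3 SD above the untreated control mean in each of two repeat wells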). The note with it: automated patch clamp current, at 10 µM.

Short transient receptor potential channel 6 (Mus musculus), sequence (Q61143 whole entry, looked up): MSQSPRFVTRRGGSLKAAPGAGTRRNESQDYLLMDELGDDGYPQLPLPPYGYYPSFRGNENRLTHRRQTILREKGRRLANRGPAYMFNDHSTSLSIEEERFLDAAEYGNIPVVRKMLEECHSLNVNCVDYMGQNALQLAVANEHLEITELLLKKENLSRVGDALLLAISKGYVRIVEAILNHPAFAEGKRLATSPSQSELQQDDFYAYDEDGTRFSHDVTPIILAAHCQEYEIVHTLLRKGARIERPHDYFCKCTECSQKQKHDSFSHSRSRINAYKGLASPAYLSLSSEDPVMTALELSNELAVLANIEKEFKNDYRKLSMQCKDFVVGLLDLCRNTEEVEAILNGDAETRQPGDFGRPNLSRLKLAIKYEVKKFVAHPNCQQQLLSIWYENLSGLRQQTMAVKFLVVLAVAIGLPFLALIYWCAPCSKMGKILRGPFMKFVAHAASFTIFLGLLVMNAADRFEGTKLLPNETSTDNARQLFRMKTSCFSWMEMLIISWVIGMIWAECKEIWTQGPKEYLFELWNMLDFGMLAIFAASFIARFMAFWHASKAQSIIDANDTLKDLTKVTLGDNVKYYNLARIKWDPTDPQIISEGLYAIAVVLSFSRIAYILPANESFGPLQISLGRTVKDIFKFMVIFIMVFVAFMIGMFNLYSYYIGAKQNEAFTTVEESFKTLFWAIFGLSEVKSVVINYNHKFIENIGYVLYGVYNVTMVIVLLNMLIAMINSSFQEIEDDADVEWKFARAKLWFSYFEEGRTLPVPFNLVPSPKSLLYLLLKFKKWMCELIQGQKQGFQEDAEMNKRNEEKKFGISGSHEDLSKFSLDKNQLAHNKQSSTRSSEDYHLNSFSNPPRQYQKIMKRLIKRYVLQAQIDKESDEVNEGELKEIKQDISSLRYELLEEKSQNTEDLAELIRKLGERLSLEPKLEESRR
Short transient receptor potential channel 4 (Mus musculus), sequence (Q9QUQ5 whole entry, looked up): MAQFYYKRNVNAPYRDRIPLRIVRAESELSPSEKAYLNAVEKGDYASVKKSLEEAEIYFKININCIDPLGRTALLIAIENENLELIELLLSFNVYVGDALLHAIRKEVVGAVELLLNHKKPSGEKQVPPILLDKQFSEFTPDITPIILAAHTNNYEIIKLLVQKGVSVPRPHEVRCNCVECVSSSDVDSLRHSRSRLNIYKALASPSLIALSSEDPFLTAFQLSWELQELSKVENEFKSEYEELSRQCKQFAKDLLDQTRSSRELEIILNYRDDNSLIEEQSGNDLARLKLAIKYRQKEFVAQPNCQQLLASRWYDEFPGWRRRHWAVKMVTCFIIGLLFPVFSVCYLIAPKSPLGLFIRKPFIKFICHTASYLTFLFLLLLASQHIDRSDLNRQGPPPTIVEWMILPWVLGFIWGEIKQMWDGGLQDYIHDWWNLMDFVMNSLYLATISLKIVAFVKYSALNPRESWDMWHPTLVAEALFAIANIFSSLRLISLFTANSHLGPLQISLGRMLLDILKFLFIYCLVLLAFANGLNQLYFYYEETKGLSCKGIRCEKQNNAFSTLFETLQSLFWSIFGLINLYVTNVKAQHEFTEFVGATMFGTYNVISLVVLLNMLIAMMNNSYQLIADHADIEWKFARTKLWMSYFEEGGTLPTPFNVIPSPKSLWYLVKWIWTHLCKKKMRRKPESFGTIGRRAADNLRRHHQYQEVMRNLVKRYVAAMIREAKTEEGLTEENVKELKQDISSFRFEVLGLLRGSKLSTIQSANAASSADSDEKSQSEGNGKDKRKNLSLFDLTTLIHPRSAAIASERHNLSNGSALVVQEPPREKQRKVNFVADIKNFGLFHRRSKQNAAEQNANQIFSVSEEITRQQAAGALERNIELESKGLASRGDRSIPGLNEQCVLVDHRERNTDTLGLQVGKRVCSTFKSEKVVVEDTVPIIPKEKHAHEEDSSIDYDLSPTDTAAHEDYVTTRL
Potassium voltage-gated channel subfamily KQT member 1 (Homo sapiens), sequence (P51787 whole entry, looked up): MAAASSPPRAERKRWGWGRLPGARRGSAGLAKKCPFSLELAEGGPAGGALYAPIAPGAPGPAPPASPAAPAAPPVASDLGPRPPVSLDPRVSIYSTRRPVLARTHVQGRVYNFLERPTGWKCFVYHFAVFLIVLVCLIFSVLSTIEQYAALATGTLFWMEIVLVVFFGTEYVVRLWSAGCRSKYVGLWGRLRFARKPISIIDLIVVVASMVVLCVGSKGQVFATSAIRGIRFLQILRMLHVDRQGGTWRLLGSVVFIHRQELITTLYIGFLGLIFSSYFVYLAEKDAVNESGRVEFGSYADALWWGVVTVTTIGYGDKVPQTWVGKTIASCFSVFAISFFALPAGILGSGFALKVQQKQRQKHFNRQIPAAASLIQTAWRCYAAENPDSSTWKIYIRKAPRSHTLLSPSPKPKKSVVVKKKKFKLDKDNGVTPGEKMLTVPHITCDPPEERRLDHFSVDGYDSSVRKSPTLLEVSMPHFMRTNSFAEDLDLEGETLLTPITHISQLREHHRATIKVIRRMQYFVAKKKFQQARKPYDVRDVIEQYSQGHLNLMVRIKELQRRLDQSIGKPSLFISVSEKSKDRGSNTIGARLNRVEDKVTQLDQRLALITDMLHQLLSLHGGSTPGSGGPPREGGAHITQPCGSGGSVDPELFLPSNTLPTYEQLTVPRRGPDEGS
Potassium voltage-gated channel subfamily KQT member 2 (Rattus norvegicus), sequence (O88943 whole entry, looked up): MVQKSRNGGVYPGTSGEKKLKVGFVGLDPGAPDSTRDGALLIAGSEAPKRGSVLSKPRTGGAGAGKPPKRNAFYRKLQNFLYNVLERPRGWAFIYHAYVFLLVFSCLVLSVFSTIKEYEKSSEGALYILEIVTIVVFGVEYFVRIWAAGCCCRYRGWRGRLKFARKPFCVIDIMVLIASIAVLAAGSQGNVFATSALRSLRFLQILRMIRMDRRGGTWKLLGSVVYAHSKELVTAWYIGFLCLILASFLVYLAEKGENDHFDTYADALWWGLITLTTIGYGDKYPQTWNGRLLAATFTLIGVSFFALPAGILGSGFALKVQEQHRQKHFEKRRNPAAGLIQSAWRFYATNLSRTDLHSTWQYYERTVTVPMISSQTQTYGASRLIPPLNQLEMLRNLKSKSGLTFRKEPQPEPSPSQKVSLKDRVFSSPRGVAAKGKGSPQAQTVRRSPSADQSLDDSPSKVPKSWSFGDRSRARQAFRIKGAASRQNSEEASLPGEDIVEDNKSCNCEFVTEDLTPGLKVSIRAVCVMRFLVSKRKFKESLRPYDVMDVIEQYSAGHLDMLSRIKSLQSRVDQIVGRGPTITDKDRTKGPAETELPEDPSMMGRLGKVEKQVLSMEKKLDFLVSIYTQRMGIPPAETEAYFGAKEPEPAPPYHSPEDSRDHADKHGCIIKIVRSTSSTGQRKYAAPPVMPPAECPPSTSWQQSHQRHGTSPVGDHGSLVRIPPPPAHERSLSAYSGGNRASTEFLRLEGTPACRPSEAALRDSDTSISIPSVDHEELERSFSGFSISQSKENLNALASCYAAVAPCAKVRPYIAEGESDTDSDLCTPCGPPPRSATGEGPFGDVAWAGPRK

In the case of `CC1(C)Cc2c(C#N)c(N3CCNCC3)nc(-c3ccco3)c2CS1`, the result in [1], in test [2] and in [6] was inactive. The percent change from control (negative = decrease, positive = increase) in test [3] is -14.5% (active). The inhibition in test [4] was 76.5% (active); in test [5], 62.5% (active).
Take `CN1CCN(c2cc(N3CCNCC3)ccc2[N+](=O)[O-])CC1`: the membrane potential signal change in test [1] was -426% (active). Also, the inhibition was 102% (active) in [2], 66.5% (active) in [4] and 72.5% (active) in test [5]. In addition, the percent change from control (negative = decrease, positive = increase) in test [3] is -68% (active). Further, the compound was called inactive in test [6].
For the compound `CCC1(C)CC(CCNCc2ccc(N(C)C)cc2)(c2ccc(F)cc2)CCO1` (centres undefined), in test [7], the activation is 184% (active). Besides, the outcome in [8], in test [9], in test [10], in [11], in [12] and in [13] was inactive. In addition, the outcome in test [14], in test [15], in [16], in [17], in test [18] and in test [19] was inactive. Besides, the outcome in test [20], in [21] and in test [22] was inactive.
As for `CCc1n[nH]c(CCN)n1`, the activation was 178% (active) in [7] and 48.7% (active) in test [18]. Moreover, the outcome in [8], in test [9], in test [10], in [11], in [12] and in [13] was inactive. The result in test [14], in [15], in [16], in test [17], in [19] and in test [20] was inactive. The outcome in [21] and in test [22] was inactive.
On to `N#CCCn1cc(C(=O)Nc2ccccc2Cl)c(-c2ccc(F)cc2)n1`, for which the result in [23], in test [24] and in test [26] was inactive. The potentiation in [25] is 144% (active).
Consider `CN(C)C1(CNC(=O)c2ccc(Cl)c(S(=O)(=O)NCc3ccco3)c2)CCCCC1`, for which the result in [7], in [9], in test [10], in [11], in test [12] and in [13] was inactive. In addition, the outcome in test [14], in test [15], in [17], in test [18], in test [19] and in test [20] was inactive. In addition, the outcome in test [21] and in [22] was inactive. In addition, the activation is 71% (active) in test [8] and 36% (active) in test [16].

Values taken from PubChem BioAssay.
